Usually AC50 stands for the concentration at which the activity in the assay is half-maximal.

Several values for one entry are separate records, joined by “and”; a condition that tells them apart may be missing. Equal values may be shown once. Results filed as inconclusive are left out. Activity calls are given as the source filed them. The calls were made as follows, unless noted: active = hit-call score of the fitted dose curve at least 0.9, where 1 is the maximum; inconclusive = response in the unintended direction; inactive = score below 0.9.

Test [1] relates to Thyroperoxidase (TPO), gene 54314. Put plainly: CCTE_Simmons_AUR_rTPO: CCTE's Amplex UltraRed Assay for Thyroperoxidase (TPO) Inhibition, Simmons Lab (AID 2283662).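 As to AC50: potency for loss of signal meaning inhibition of peroxidase activity.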 In short, it runs like this:
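Rat thyroid microsomes (5 ug protein) with 25 uM Amplex UltraRed and 300 uM H2O2 in 200 mM phosphate buffer, 30 min at 37C in dark; fluorescence 544/590 nm. Eight concentrations, 5 nM–87.5 uM final, 0.5% DMSO, triplicate biological replicates.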

Test [2] in a line: CCTE_Simmons_CellTiterGLO_HEK293T: Viability Assessment in CCTE's Assays for Thyroperoxidase (TPO) Inhibition, Simmons Lab (AID 2283665).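 As to AC50: cells exposed to compound for 24 h before readout; actives reduce ATP signal below DMSO vehicle meaning cytotoxicity.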 Put shortly: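 HEK293T cells in DMEM with 1% FBS, dosed 24 h at 37C with 8 concentrations, 5 nM–87.5 uM final, 0.5% DMSO. ATP measured by CellTiter Glo luminescence; loss of signal vs DMSO, three biological replicates.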
In general terms: In ATP-based viability assays light output follows the ATP content of the culture.

Test [3] is described as follows: CEETOX_H295R_MTT_cell_viability: Viability Assessment in the CeeTox HT-H295R MTT Assay (AID 2283718; active = hit-call score of the fitted dose curve at least 0.9, where 1 is the maximum; inactive = score below 0.9;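 as to AC50: curve fitted both ways so AC50 may mark viability loss or gain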). Put shortly: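 Human H295R adrenal cells, prestimulated 48 h with 10 uM forskolin, were exposed 48 h to chemicals in 0.1% DMSO. Viability was measured in the same wells by MTT (0.5 mg/ml, 4 h, 37 C), absorbance 570/650 nm, as percent of controls.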
Test [4] is described as follows: Tanguay_ZF_120hpf_ActivityScore_legacy: (Legacy) Oregon State University Tanguay Lab 120 Hour Post-fertilization zebrafish Assay Score for Activity (AID 2283742).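 As to AC50: dechorionated Tropical 5D wild-type zebrafish embryos held singly per well; static exposure from 6 hpf until 120 hpf at 28 °C.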 In short, it runs like this: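 Dechorionated Tropical 5D embryos, one per well from 6 hpf, statically exposed to 120 hpf at 28 °C in 0.64% DMSO. Mortality and malformations scored binary by brightfield microscopy; activity score combines 18 endpoints, fitted positively versus DMSO.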

Read-out in test [5]: matrix metalloproteinase-1 (MMP1), MMP1 (gene 4312)
Put plainly: LTEA_HepaRG_MMP1: Life Technologies and Expression Analysis (LTEA) Assay for matrix metalloproteinase-1 (MMP1) using HepaRG (AID 2283658; active = hit-call score of the fitted dose curve at least 0.9, where 1 is the maximum; inactive = score below 0.9). Conditions: mRNA level, 48 h; actives raise or lower the signal. Put shortly: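 MMP1 transcript read by TaqMan qRT-PCR (Fluidigm array) after 48 h chemical exposure of HepaRG cells in serum-free induction medium. Eight-point half-log series, top 100 uM, 0.5% DMSO vehicle. Bidirectional curve fit against DMSO baseline.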

Read-out in test [6]: Cytochrome P450 (CYP24A1_1), CYP24A1 (gene 1591)
Kind of test: LTEA_HepaRG_CYP24A1_1: Life Technologies and Expression Analysis (LTEA) Assay for Cytochrome P450 (CYP24A1_1) using HepaRG (AID 2283671; active = hit-call score of the fitted dose curve at least 0.9, where 1 is the maximum; inactive = score below 0.9). The following applies: mRNA level, 48 h; actives raise or lower the signal. Put shortly: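 Differentiated human HepaRG cells in serum-free induction medium, exposed 48 h in duplicate to eight half-log concentrations from 100 uM top, 0.5% DMSO. Transcript measured by TaqMan qRT-PCR, normalised to ACTB, GAPDH, POLR2A; bidirectional fitting versus DMSO.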

A short description of test [7]: CCTE_Padilla_ZF_144hpf_TERATOSCORE: (Legacy) CCTE's 144 Hour Post-fertilization zebrafish Assay Teratoscore, Padilla Lab (AID 2283679; active = hit-call score of the fitted dose curve at least 0.9, where 1 is the maximum; inactive = score below 0.9;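 as to AC50: zebrafish embryos with chorions exposed by immersion from 6-8 hpf to 5 dpf with daily renewal; teratogenicity score from eye scoring of death hatching and malformations at 144 hpf; higher score means more developmental defects relative to DMSO baseline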). In short, it runs like this:
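Larvae scored by eye at 144 hpf for death, hatching and malformations after a day in clean Hanks'. Before that, daily-renewed exposure at 80 uM (0.4% DMSO, 26C) from roughly 6-8 hpf through 5 dpf, 4 embryos per chemical.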

The nature of test [8]: Tanguay_ZF_120hpf_TR_legacy: (Legacy) Oregon State University Tanguay Lab 120 Hour Post-fertilization zebrafish Assay for Touch Response (AID 2283667). Put shortly: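 Tropical 5D wild-type zebrafish embryos statically exposed to 120 hpf at 28°C, sealed and dark-covered, 0.64% DMSO final; touch response scored as present/absent by brightfield microscopy at 120 hpf. Trimethyltin chloride 5 uM positive control; dead embryos not scored.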

A short description of test [9]: STM_H9_CystineISnorm_perc: Stemina devTOX quickPredict H9 human embryonic stem cell (hESC)-based Assay for Cystine (CYSS) Metabolite Biomarker, Normalized (AID 2283713; active = hit-call score of the fitted dose curve at least 0.9, where 1 is the maximum; inactive = score below 0.9). In short, it runs like this:
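Undifferentiated H9 hESCs exposed 72 h, compound and media replaced every 24 h; final 24-h media analysed by UPLC-HRMS. Cystine normalized to C13 spike-in standard and median 0.1% DMSO control.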

Test [10] in a line: STM_H9_OrnCyssISnorm_ratio: Stemina devTOX quickPredict H9 human embryonic stem cell (hESC)-based Assay for Ornithine (ORN):Cystine (CYSS) Ratio (AID 2283714). Put shortly:
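Undifferentiated H9 hESCs exposed 72 h, media and compound replaced every 24 h; final 24-h conditioned media deproteinized and analysed by UPLC-HRMS against C13 spike-ins. Value is the internal-standard-normalized ORN/CYSS ratio versus 0.1% DMSO.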

`Oc1cccc(O)c1`: the AC50 in test [1] was 0.0137 µM (active); in test [3], 1.35 µM (active). The result in test [2] and in test [4] was inactive.
In the case of `CC(C)(C)c1cc(C(C)(C)C)c(O)c(C(C)(C)C)c1`, the compound was called inactive in [5], in test [6] and in [4]. The AC50 in [1] was 2.65 µM (active); in test [2], 9.06 µM (active); in test [7] it was 7.36 µM (active).
On to `Cc1oc(-c2ccccc2)nc1CCOc1ccc(C[C@H](Nc2ccccc2C(=O)c2ccccc2)C(=O)O)cc1`, for which the AC50 in test [1] was 27.5 µM (active); in test [2], 12.1 µM (active); in [7], 5.11 µM (active); in [4] it was 33.2 µM (active).
Regarding `NC(=O)N(O)[C@@H]1C=C[C@H](Oc2cccc(Oc3ccc(F)cc3)c2)C1`, the concentration at half-maximal activity (AC50) in [1] was 6.75 µM (active); in test [2] it was 33.1 µM (active); in test [7] it was 14.9 µM (active). Moreover, the outcome in test [8], in test [3] and in [4] was inactive.
As to `COc1ccc([N+](=O)[O-])cc1N`, the AC50 in test [1] is 3.52 µM (active). Further, the result in [2], in [9], in test [10], in test [3] and in test [4] was inactive.
On to `CC(C)(C)c1ccc(O)c(C(C)(C)C)c1`, for which the AC50 in test [1] is 13.6 µM (active); in [2], 6.68 µM (active); in test [7] it was 7.38 µM (active); in [4], 0.00448 µM (active).
As to `O=C(O)Cc1cc(I)c(Oc2cc(I)c(O)c(I)c2)c(I)c1`, the compound was classed as inactive in test [8], in [9] and in test [10]. Moreover, the concentration at half-maximal activity (AC50) is 0.0352 µM (active) in test [7] and 3.08 µM (active) in test [4].
Turning to `CCCCCCCCCCCCCC[N+](C)(C)C`, the AC50 in test [1] was 38.4 µM (active); in test [2] it was 13.7 µM (active).
For `CC(C)(C)c1cccc(C(C)(C)C)c1O`, the AC50 in test [1] is 2.68 µM (active); in test [2] it was 10.2 µM (active); in [7], 97.8 µM (active). In addition, the call in test [4] was inactive.
Consider `Cc1cc(C)c(O)c(C)c1`, for which the AC50 in [1] is 5.53 µM (active). In addition, the result in test [2] and in test [4] was inactive.
Consider `c1ccc2cc3c(ccc4ccccc43)cc2c1`, for which the AC50 in [1] was 22.6 µM (active); in [2], 43.8 µM (active); in [7] it was 20.4 µM (active). Further, the result in test [3] and in [4] was inactive.
As to `N#C[C@@H]1CC(F)(F)CN1C(=O)CNC1CC2CCC(C1)N2c1ncccn1` (stereo partly drawn), the AC50 in [1] was 36.6 µM (active). In addition, the call in [2], in [9] and in test [4] was inactive.
In the case of `CC(O)CO` (stereo not drawn), the call in test [5], in [6] and in [4] was inactive. In addition, the AC50 in [9] was 675000 µM (active).
On to `O=c1c(-c2ccc(O)cc2)coc2cc(O)ccc12`, for which the AC50 in test [1] is 9.2 µM (active); in test [2], 0.393 µM (active). Further, the compound was classed as inactive in test [7], in test [3] and in test [4].
For `C=C(C)C(=O)OCCC(F)(F)C(F)(F)C(F)(F)C(F)(F)C(F)(F)C(F)(F)F`, the compound was called inactive in [5], in test [6], in test [7] and in test [4].
As for `NC(=O)N1C(=O)C(C(=O)c2cc(Cl)cs2)c2cc(F)c(Cl)cc21` (stereo not drawn), the call in test [8] was inactive. In addition, the AC50 was 4.57 µM (active) in test [7] and 2.88 µM (active) in [4].
Consider `O=[N+]([O-])c1ccc(O)cc1`, for which the result in test [8], in [3] and in [4] was inactive. Besides, the AC50 in [7] is 64.4 µM (active) and 59 µM (active).
Take `CN1CCN(c2ccccc2/C=C2\SCCN(c3ccc(Cl)c(Cl)c3)C2=O)CC1`: the compound was called inactive in [1] and in test [4]. In addition, the AC50 in test [2] was 9.55 µM (active); in [7] it was 5.38 µM (active); in test [9] it was 7.81 µM (active); in test [10], 7.71 µM (active).
Consider `Nc1cccc2c(N)cccc12`, for which the AC50 in [1] is 2.06 µM (active); in test [2] it was 30.1 µM (active); in test [7] it was 48.9 µM (active). Moreover, the outcome in test [9], in [10], in test [3] and in test [4] was inactive.
For the compound `C#C[C@]1(O)CC[C@H]2[C@@H]3CCC4=CC(=O)CC[C@@H]4[C@H]3CC[C@@]21C`, the compound was called inactive in test [5], in [6] and in test [4]. For the same compound, the AC50 in test [1] is 64.9 µM (active); in test [2], 66 µM (active); in test [7], 16.1 µM (active); in [9], 79.8 µM (active); in [10], 74.8 µM (active); in test [3], 2.31 µM (active).
With `CCCCCCCCCCCCN1CCCC1=O`, the AC50 in test [1] is 17.4 µM (active); in test [2] it was 14.9 µM (active); in test [7] it was 8.11 µM (active); in test [4], 45.8 µM (active). In addition, in [8], the result was inactive.
As to `CC[C@H](c1ccc(O)cc1)[C@@H](CC)c1ccc(O)cc1`, the AC50 in [1] is 4.36 µM (active); in test [2] it was 2.25 µM (active); in test [7], 14.9 µM (active). The result in [4] was inactive.
For the compound `O=C(OCCOCCOC(=O)c1ccccc1)c1ccccc1`, the result in test [5], in test [6], in test [9], in test [10] and in [4] was inactive. Besides, in test [7], the AC50 is 1.74 µM (active).
Turning to `CCCCOCCO`, the call in [7] and in test [4] was inactive.
For `c1ccc2c(c1)Cc1ccccc1-2`, the outcome in test [3] and in [4] was inactive.
Turning to `CCc1ccc(CCOc2ccc(CC3SC(=O)NC3=O)cc2)nc1` (stereo not drawn), the outcome in [8], in test [3] and in test [4] was inactive. For the same compound, the values for the AC50 in test [9] and in test [10] were 88.9 µM (active) and 84.5 µM (active), respectively.
Take `COCC(C)OCC(C)O` (stereo not drawn): in test [4], the call was inactive.
As to `CN1CCC[C@H]1c1cccnc1`, the outcome in [9], in [3] and in [4] was inactive.
As for `c1ccc2c(c1)ccc1ccccc12`, the call in test [7] and in [4] was inactive. Moreover, the concentration at half-maximal activity (AC50) in [9] is 80.3 µM (active); in test [10] it was 78.7 µM (active).
As to `CC(=O)NC1(c2cccc(F)c2)CCN(CC[C@@]2(c3ccc(Cl)c(Cl)c3)CN(c3ccccc3)C(=O)CO2)CC1`, in test [4], the compound was classed as inactive.

These data come from PubChem BioAssay (EPA / NIEHS).
